Experimental findings from PubChem BioAssay (NCATS) are described below.

Records with an inconclusive call do not appear. Calls of active or inactive are those of the source. Calls follow the shape of the dose curve; as a rule, active = well fitted cell-killing curve with a large enough effect; inconclusive = small, poorly fitted or top-dose-only effect, or effect the other way; inactive = no such curve, though single readings can be large or run the other way.
Potency is read from the fitted curve at half-maximal effect.

The nature of one assay: Quantitative High-Throughput drug screen in 47 multiple myeloma cell lines against the NCATS MIPE library collection: KMS12PE_JCRB cell viability assay (AID 1918972). Also: nearly all actives have a fitted effect of over 30% in size. The note with it: KMS12PE myeloma viability, CellTiter-Glo ATP, 48 h; series mostly up to 45.8 µM. In short, it runs like this: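 Luminescent ATP measurement with CellTiter-Glo gives viability, scaled between DMSO-only wells (100%) and media-only wells (0%). Cells, 500 per well, faced library compounds for 48 hours at 37C.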
For orientation: Cellular ATP, detected with luciferase, serves as a proxy for viable cell number.
As to `O=C(Nc1ncc(-c2cc(C(F)F)nn2-c2c(Cl)cccc2Cl)s1)C1CC1`, the Potency is 372 nM (active).
As for `Cc1[nH]nc2ccc(-c3cncc(OC[C@@H](N)Cc4ccccc4)c3)cc12`, the Potency was 833 nM (active).
With `Nc1ncnc2c1c(-c1cccc(OCc3ccccc3)c1)cn2C1CC(CN2CCCC2)C1` (stereo unspecified), the Potency is 9350 nM (active).
Take `COc1cc(C)c(Sc2cnc(NC(=O)c3ccc(CNC(C)C(C)C)cc3)s2)cc1C(=O)N1CCN(C(C)=O)CC1` (stereo unspecified): the Potency entry is “inactive”.
Turning to `COc1cc2c(Oc3ccc(-c4cnc(Nc5ccc(F)cc5)n(C)c4=O)cc3F)ccnc2cc1OCCCN1CCOCC1`, the Potency was 1870 nM (active).
In the case of `C[C@@H]1COC(Nc2ccc3ncnc(Nc4ccc(OCc5nccs5)c(Cl)c4)c3c2)=N1`, the Potency is 16600 nM (active).
Consider `COc1cc2c(NC3CCN(C(C)C)CC3)nc(C3CCCCC3)nc2cc1OCCCN1CCCC1`, for which the Potency was 6620 nM (active).
The same measure, in the same setting: for `Cc1cc(C(=O)N2CCN(c3cccc(Cl)c3)CC2)n(-c2ccccc2)n1` the value was 743 nM (active); for `O=C(Cc1ccc(-c2ccc(OCCN3CCOCC3)cc2)cn1)NCc1ccccc1`, 14.8 nM (active).
For the compound `Cn1cc(-c2[nH]c3cc(NC(=O)[C@H](N)C4CCCCC4)cc4c3c2C=NNC4=O)cn1`, the Potency was 1180 nM (active).
As for `CNC(=O)c1ccccc1Nc1nc(Nc2ccc(N3CCOCC3)cc2OC)ncc1Cl`, the Potency is 1050 nM (active).
For the compound `CC(C)c1ccccc1Cc1cc(C(=O)Nc2ccc(S(=O)(=O)c3ccccc3C(C)(C)C)cc2)c(O)c(O)c1O`, the Potency entry is “inactive”.
In the case of `Nc1ccn([C@@H]2O[C@H](CO)[C@H](O)C2(F)F)c(=O)n1`, the Potency is 74.3 nM (active).
In the case of `O=C(CCCCCCC(=O)Nc1ccc([C@H]2O[C@@H](CSc3nc(-c4ccccc4)c(-c4ccccc4)o3)C[C@@H](c3ccc(CO)cc3)O2)cc1)NO`, the Potency entry was “inactive”.
Still for that read-out and setting: the same measure for `CCS(=O)(=O)c1cccc(-c2cc(C(=O)NC3CCN(C)CC3)c(C)c3[nH]c4ncc(C)cc4c23)c1`: 3320 nM (active); for `COc1cc2ncnc(Nc3ccc(F)c(Cl)c3)c2cc1NC(=O)C=CCN1CCCCC1`: 1870 nM (active); for `C#Cc1cccc(Nc2ncnc3cc(OC)c(OCCCCCCC(=O)NO)cc23)c1`: 148 nM (active).
Same read-out and setting: the same measure for `O=c1[nH]nc(Sc2ncc([N+](=O)[O-])s2)n1-c1ccc2c(c1)OCCO2`: 7430 nM (active).
As for `CC[C@@]1(O)C(=O)OCc2c1cc1n(c2=O)Cc2cc3cc(O)ccc3nc2-1`, the Potency is 1050 nM (active).
For the compound `COc1ccc(-c2cc3c(C)nc(N)nc3n(C3CCC(OCCO)CC3)c2=O)cn1` (stereo unspecified), the Potency is 372 nM (active).
Regarding `OCc1ccc(-c2ccc(-c3ccc(CO)s3)o2)s1`, the Potency was 235 nM (active).
As for `CN1CCN(c2cc(C(=O)Nc3ccc4c(c3)-c3c(c(C(N)=O)nn3-c3ccc(F)cc3)CC4)c(Cl)cn2)CC1`, the Potency was 20900 nM (active).
`Cc1cnc(Nc2ccc(F)cc2Cl)nc1-c1c[nH]c(C(=O)N[C@H](CO)c2cccc(Cl)c2)c1`: the Potency was 10500 nM (active).
As for `CN(C)CC=CC(=O)Nc1cc2c(Nc3ccc(F)c(Cl)c3)ncnc2cc1O[C@H]1CCOC1`, the Potency was 1180 nM (active).
On to `CC(C)c1cc(C(=O)N2Cc3ccc(CN4CCN(C)CC4)cc3C2)c(O)cc1O`, for which the Potency is 118 nM (active).
`Clc1cccc(-c2nnnn2Cc2cccnc2)c1Cl`: the Potency result was “inactive”.
As to `N#CCNC(=O)c1ccc(-c2ccnc(Nc3ccc(N4CCOCC4)cc3)n2)cc1`, the Potency was 5260 nM (active).
As for `Nc1ncnc2c1c(-c1cnc3[nH]ccc3c1)nn2C1CCCC1`, the Potency is 935 nM (active).
Still for that read-out and setting: the same measure for `NC1(Cc2ccc(Cl)cc2)CCN(c2ncnc3[nH]ccc23)CC1`: 3720 nM (active); for `COc1ccc2c(c1)CC[C@@H](CN(C)CC(=O)O)[C@H]2c1ccccc1`: 1050 nM (active).
In the case of `Nc1cc(C(F)(F)F)c(-c2cc(N3CCOCC3)nc(N3CCOCC3)n2)cn1`, the Potency was 418 nM (active).
Still for that read-out and setting: the same measure for `COc1cccc2c(NCc3ccccc3)nc(-n3c(N)nc4ccccc43)nc12`: 2350 nM (active).

The next assay can be described thus: Quantitative High-Throughput drug screen in 47 multiple myeloma cell lines against the NCATS MIPE library collection: KMS20_JCRB cell viability assay (AID 1918973). Also: nearly all actives have a fitted effect of over 45% in size. The settings on record: CellTiter-Glo ATP, 48 h; series mostly up to 45.8 µM. In short, it runs like this:
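CellTiter-Glo luminescence (ATP) after 48 h compound exposure, 37C/5% CO2; 500 cells/well; MIPE 4.0 approved/investigational drugs pinned in; DMSO = 100%, media only = 0% viability.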
Consider `O=C(Nc1ncc(-c2cc(C(F)F)nn2-c2c(Cl)cccc2Cl)s1)C1CC1`, for which the Potency was 469 nM (active).
In the case of `Cc1[nH]nc2ccc(-c3cncc(OC[C@@H](N)Cc4ccccc4)c3)cc12`, the Potency was 1180 nM (active).
For the compound `Nc1ncnc2c1c(-c1cccc(OCc3ccccc3)c1)cn2C1CC(CN2CCCC2)C1` (stereo unspecified), the Potency was 132 nM (active).
Regarding `COc1cc2c(Oc3ccc(-c4cnc(Nc5ccc(F)cc5)n(C)c4=O)cc3F)ccnc2cc1OCCCN1CCOCC1`, the Potency was 2960 nM (active).
For `COc1cc2c(NC3CCN(C(C)C)CC3)nc(C3CCCCC3)nc2cc1OCCCN1CCCC1`, the Potency is 2350 nM (active).
`Cc1cc(C(=O)N2CCN(c3cccc(Cl)c3)CC2)n(-c2ccccc2)n1`: the Potency is 209 nM (active).
Take `Cn1cc(-c2[nH]c3cc(NC(=O)[C@H](N)C4CCCCC4)cc4c3c2C=NNC4=O)cn1`: the Potency is 935 nM (active).
As for `CNC(=O)c1ccccc1Nc1nc(Nc2ccc(N3CCOCC3)cc2OC)ncc1Cl`, the Potency is 2350 nM (active).
With `CC(C)c1ccccc1Cc1cc(C(=O)Nc2ccc(S(=O)(=O)c3ccccc3C(C)(C)C)cc2)c(O)c(O)c1O`, the Potency is 9350 nM (active).
Consider `Nc1ccn([C@@H]2O[C@H](CO)[C@H](O)C2(F)F)c(=O)n1`, for which the Potency is 418 nM (active).
In the case of `O=C(CCCCCCC(=O)Nc1ccc([C@H]2O[C@@H](CSc3nc(-c4ccccc4)c(-c4ccccc4)o3)C[C@@H](c3ccc(CO)cc3)O2)cc1)NO`, the Potency is 6620 nM (active).
In the case of `CCS(=O)(=O)c1cccc(-c2cc(C(=O)NC3CCN(C)CC3)c(C)c3[nH]c4ncc(C)cc4c23)c1`, the Potency is 1320 nM (active).
On to `COc1cc2ncnc(Nc3ccc(F)c(Cl)c3)c2cc1NC(=O)C=CCN1CCCCC1`, for which the Potency was 2960 nM (active).
As for `C#Cc1cccc(Nc2ncnc3cc(OC)c(OCCCCCCC(=O)NO)cc23)c1`, the Potency is 83.3 nM (active).
For `CC=C1NC(=O)[C@H]2CSSCCC=C[C@H](CC(=O)N[C@H](C(C)C)C(=O)N2)OC(=O)[C@H](C(C)C)NC1=O`, the Potency is 20.9 nM (active).
As for `O=c1[nH]nc(Sc2ncc([N+](=O)[O-])s2)n1-c1ccc2c(c1)OCCO2`, the Potency is 2090 nM (active).
Same read-out and setting: for `CC[C@@]1(O)C(=O)OCc2c1cc1n(c2=O)Cc2cc3cc(O)ccc3nc2-1` the value was 235 nM (active).
Turning to `COc1ccc(-c2cc3c(C)nc(N)nc3n(C3CCC(OCCO)CC3)c2=O)cn1` (stereo unspecified), the Potency was 26.4 nM (active).
As to `OCc1ccc(-c2ccc(-c3ccc(CO)s3)o2)s1`, the Potency was 1870 nM (active).
Consider `CN1CCN(c2cc(C(=O)Nc3ccc4c(c3)-c3c(c(C(N)=O)nn3-c3ccc(F)cc3)CC4)c(Cl)cn2)CC1`, for which the Potency was 2960 nM (active).
Turning to `Cc1cnc(Nc2ccc(F)cc2Cl)nc1-c1c[nH]c(C(=O)N[C@H](CO)c2cccc(Cl)c2)c1`, the Potency is 3320 nM (active).
With `CN(C)CC=CC(=O)Nc1cc2c(Nc3ccc(F)c(Cl)c3)ncnc2cc1O[C@H]1CCOC1`, the Potency is 2090 nM (active).
As for `CC(C)c1cc(C(=O)N2Cc3ccc(CN4CCN(C)CC4)cc3C2)c(O)cc1O`, the Potency is 187 nM (active).
Take `Clc1cccc(-c2nnnn2Cc2cccnc2)c1Cl`: the Potency entry was “inactive”.
`N#CCNC(=O)c1ccc(-c2ccnc(Nc3ccc(N4CCOCC4)cc3)n2)cc1`: the Potency is 13200 nM (active).
The same measure, in the same setting: for `Nc1ncnc2c1c(-c1cnc3[nH]ccc3c1)nn2C1CCCC1` the value was 83.3 nM (active); for `NC1(Cc2ccc(Cl)cc2)CCN(c2ncnc3[nH]ccc23)CC1`, 3320 nM (active).
Still for that read-out and setting: for `Nc1cc(C(F)(F)F)c(-c2cc(N3CCOCC3)nc(N3CCOCC3)n2)cn1` the value was 1180 nM (active); for `COc1cccc2c(NCc3ccccc3)nc(-n3c(N)nc4ccccc43)nc12`, 2960 nM (active).
